Growth data for eight compounds are collected here from PubChem BioAssay (NCI).

About 83,000 compounds went through this panel and 20% of them were active in at least one assay; those are over-represented in the sample as a whole.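 Each cell line was grown in a 96-well plate and treated with one concentration of compound for 48 hours. Values below 10 were considered active.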 A number with no mark means an inactive call. Calls of active or inactive are those of the source.

What all share (assay): NCI-60 one-dose screen, 48 h (100 = growth as untreated, 0 = no growth, -100 = all killed)
Conditions in all cases: 10 µM unless noted

Experiment [1] relates to NCI-H23 lung.
In experiment [2] the test system is NCI-H226 lung.
Experiment [3] has as its system NCI-H322M lung.
In experiment [4] the test system is NCI-H460 lung.
In experiment [5] the test system is HOP-92 NSCLC.
The subject of experiment [6] is NCI-H522 lung.
For experiment [7], the system named is A549/ATCC NSCLC.
For experiment [8], the system named is 786-0 renal.
Experiment [9] has as its system COLO 205 colon.
The test system of experiment [10] is DU-145 prostate.
The subject of experiment [11] is K-562 leukemia.
Experiment [12] concerns MALME-3M melanoma.
Experiment [13] deals with MDA-MB-231 breast.
Experiment [14] concerns RXF 393 renal.
Experiment [15] deals with SF-268 CNS.
In experiment [16] the test system is SF-295 CNS.
For experiment [17], the system named is SF-539 CNS.
For experiment [18], the system named is UACC-257 melanoma.
Experiment [19] concerns M14 melanoma.
Experiment [20] has as its system HOP-62 NSCLC.

In the case of `COC(=O)CNS(=O)(=O)c1ccc2c(c1)Cc1cc(S(=O)(=O)NCC(=O)OC)ccc1-2`, the growth is 107% in [1]; 89.9% in experiment [2]; 106% in experiment [3]; 105% in experiment [4]; 99.6% in experiment [5]; 95.7% in experiment [6]. The growth in [7] is 99.7%; in [8], 105%; in experiment [9] it was 107%; in [10], 113%; in [11] it was 100%; in experiment [12] it was 100%. Also, the growth in [13] is 105%; in [14], 108%; in experiment [15], 102%; in experiment [16] it was 100%; in experiment [17], 97.2%; in experiment [18], 97.6%. For the same compound, the growth in [19] was 103%.

Regarding `CCN(CC)CCCC(C)Nc1cnc(C(=O)Nc2cccc3ccc(OC)nc23)cn1` (stereo not drawn), the growth was 96.1% in [1]; 61.4% in [2]; 75.5% in experiment [3]; 94.2% in experiment [20]; 1.05% (active) in experiment [4]; 5.07% (active) in experiment [6]. The growth in [7] is 81.2%; in experiment [8], 73.4%; in experiment [9] it was 71.4%; in experiment [10], 78.8%; in experiment [11] it was -57.1% (active); in [12], -69.8% (active). For the same compound, the growth in [13] was 71.8%; in experiment [14] it was 46%; in experiment [15], 63%; in experiment [16] it was 101%; in experiment [17], 0.457% (active); in experiment [18], -39% (active). Further, in experiment [19], the growth is -75.6% (active).

Consider `Clc1ccc(Nc2ncnc3c2sc2ncccc23)c(Cl)c1`, for which the growth in experiment [1] is 14.9%; in [2], 43.6%; in experiment [3] it was 45.1%; in [4] it was 10.1%; in [5], 22.3%; in [6], 31.8%. In addition, the growth is 26.8% in experiment [7]; 17.2% in experiment [8]; 27.6% in experiment [9]; 20.1% in experiment [10]; 43.4% in experiment [11]; 58.2% in experiment [12]. The growth in experiment [13] is 61.1%; in [14], 34%; in experiment [15], 18.4%; in experiment [16], 17.9%; in [17] it was 6.17% (active); in experiment [18] it was 39.3%. The growth in [19] is -25.6% (active).

In the case of `CCOC(=O)C(=CNc1ccccc1Cl)C(=O)OCC`, the growth was 103% in experiment [1]; 122% in [2]; 110% in [3]; 94.5% in experiment [20]; 103% in experiment [4]; 72% in [6]. Also, the growth in [7] was 85.6%; in experiment [8] it was 87.7%; in experiment [9], 129%; in experiment [10], 107%; in experiment [11] it was 54.3%; in experiment [12] it was 140%. In addition, the growth is 104% in experiment [13]; 100% in [14]; 94.3% in experiment [15]; 89.9% in experiment [16]; 102% in experiment [17]; 103% in experiment [18]. Moreover, the growth in [19] was 113%.

Take `Nc1nc(N)c2c(n1)NC(c1sc(Cl)nc1Cl)CC(c1ccccc1)=N2` (stereo not drawn): the growth in experiment [1] was 76.4%; in experiment [2] it was 73.6%; in experiment [3], 101%; in experiment [20] it was 41.9%; in experiment [4], 26.8%; in [6], 9.11% (active). Besides, the growth in experiment [7] was 43.1%; in experiment [8] it was 62%; in experiment [9], 46.7%; in [10] it was 75.1%; in experiment [11], 17.5%; in experiment [12] it was 26.8%. In addition, the growth in [13] is 47.8%; in experiment [14], 43.8%; in experiment [15], 53.6%; in experiment [16] it was 35.2%; in experiment [17], 35.4%; in experiment [18], 68.6%. Moreover, in experiment [19], the growth was 26.2%.

`CCCCCCCCCCCCCC[N+](C)(C)CCCCCCCCCCCCCC`: the growth in experiment [1] is 70.3%; in experiment [2] it was 72.9%; in [3], 98.7%; in experiment [20], 86.2%; in experiment [4], 74.3%; in [6], 47.3%. For the same compound, the growth in experiment [7] was 55.3%; in experiment [8], 63.4%; in experiment [10] it was 97.9%; in [11] it was 30.5%; in [12] it was 50.1%; in experiment [13], 78.9%. Besides, the growth in experiment [14] was 2.29% (active); in experiment [15], 70.8%; in [17], 77.2%; in [18], 82.5%; in experiment [19] it was 75.4%.

`CCCCCCCCCCCCCCCCOc1ccc(S(=O)(=O)N(C)C)cc1[N+](=O)[O-]`: the growth in experiment [1] is 97.4%; in experiment [2], 104%; in experiment [3] it was 103%; in [20], 49.2%; in experiment [4], 118%; in experiment [6], 94.5%. In addition, the growth in [7] is 98.7%; in experiment [8], 67.3%; in experiment [9], 114%; in experiment [10], 113%; in experiment [11], 112%; in experiment [12], 86.8%. The growth in experiment [13] was 88.9%; in experiment [14], 61.7%; in experiment [15] it was 97.5%; in experiment [17] it was 89.6%; in experiment [18] it was 108%; in experiment [19], 106%.

For `Cn1nc(C(F)(F)F)cc1-c1cc(Cl)c(OCc2ccc(Cl)cc2)c(-c2ccc(Cl)c(C(F)(F)F)c2)c1O`, the growth was 4.69% (active) in experiment [1]; -13.3% (active) in experiment [2]; 9.05% (active) in experiment [3]; -28.6% (active) in experiment [20]; 0.354% (active) in experiment [4]; 1.3% (active) in experiment [6]. The growth is 13.2% in experiment [7]; -4.08% (active) in experiment [8]; -78.6% (active) in experiment [9]; 11.5% in experiment [10]; 8.16% (active) in experiment [11]; -26.5% (active) in experiment [12]. In addition, the growth in [13] is -21.8% (active); in [14], -17.6% (active); in experiment [15] it was 2.82% (active); in [17], -12.5% (active); in experiment [18], 1.55% (active); in experiment [19], -13.5% (active).
